Experimental data reported in PubChem BioAssay AID449764 (Southern Research Specialized Biocontainment Screening …, 2010).
Among all 2,300 compounds or so, about 1,700 (74%) were called active. The rule behind the calls is not given here. The set was probably picked from earlier hits. This is one part of the list. Entries with a potency or affinity are not part of this list.

Experiment: Mycobacterium tuberculosis H37Rv growth inhibition, no glycerol, confirmatory dose response (AID 449764);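 note: growth read after 7 days of incubation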
Settings: series mostly up to 100 µM; inhibition: at the top concentration

SMILES	inhibition
COc1ccc(-c2cc3n(n2)CCc2nc4ccccc4n2-3)cc1	26.8% (inactive)
C/C(=C\C(=O)c1ccccc1)Nc1ccc(Cl)c(Br)c1	-1.81% (inactive)
COc1ccc(/C(O)=C/Sc2nnc(Cc3ccccc3)o2)cc1	4.86% (inactive)
CCn1c2ccccc2c2cc(NC(=O)CN(C)CC(=O)Nc3ccc(N4CCOCC4)cc3)ccc21	-3.49% (inactive)
C=CCc1cccc2cc(C(=O)OCC(=O)c3ccccc3)c(=O)oc12	3.21% (inactive)
COc1cc(/C=C2\C(=O)NN(c3ccc(C)cc3)C2=O)cc([N+](=O)[O-])c1O	6.39% (inactive)
O=C1CCC(=O)N1CNc1ccc(Oc2ccccc2)cc1	8.78% (inactive)
O=C(OCc1ccccc1)c1cccc(-c2nnn(Cc3ccccc3)n2)c1	-2.98% (inactive)
O=C(CSc1n[nH]c(-c2ccccc2)n1)Nc1ccc(Br)cn1	-23.1% (inactive)
CN1CCN2c3ccccc3Cc3ccccc3C2C1 (stereo not given)	28.2% (inactive)
CC(C)(C)c1nc2sc3c(c2c(=O)o1)CCCC3	9.95% (inactive)
O=c1c2c3c(sc2nc(N2CCNCC2)n1-c1cccc(Cl)c1)CCCCC3	13.2% (inactive)
CCCCOC(=O)c1c(C)oc2ccc(NS(=O)(=O)c3ccc4c5c(cccc35)C(=O)N4)cc12	23.8% (inactive)
COC(OC)c1ccnc(-c2ccc(OC(=O)c3cccs3)cc2)n1	-10.9% (inactive)
CCOc1ccc(OCc2ccc(C(=O)N/N=C(\C)c3ccccn3)cc2)cc1	1.73% (inactive)
C/C(=N\NC(=O)CC(C)C)c1c(C(F)(F)F)[nH]n(-c2nc3ccccc3s2)c1=O	10.1% (inactive)
Oc1cccc(-c2nc3ccccc3s2)c1	5.57% (inactive)
Cc1ccc(NC(=O)CNCc2cccs2)cc1Br	7.81% (inactive)
COC(=O)c1ccc(N/C(C)=C/C(=O)c2ccc(C)o2)cc1	-5.59% (inactive)
O=C(c1cccc([N+](=O)[O-])c1)N1CCN(c2ccc(N3CCOCC3)nn2)CC1	-4% (inactive)
S=c1[nH]c2ccc3ccccc3c2[nH]1	2.34% (inactive)
Oc1ccccc1C=NC1=NN(c2cccc(C(F)(F)F)c2)CC1	9.07% (inactive)
CCCCCCc1ccc(N2C[C@H](C)[C@@H](CC(=O)NCc3ccccc3)C2=O)cc1	4.93% (inactive)
O=Cc1ccc(-c2ccc(Cl)cc2Cl)[nH]1	1.82% (inactive)
O=C(Nc1ccc(-c2noc(CCc3ccccc3)n2)cc1)c1cccnc1	15.6% (inactive)
CNC(=O)c1csc(-c2ccc(Cl)cc2)n1	-10.9% (inactive)
CN1C(=O)c2cccc3c(Br)ccc(c23)C1=O	12.8% (inactive)
O=C(C1CC(=O)N(c2ccc3c(c2)OCCO3)C1)N1CCN(c2cccc(C(F)(F)F)c2)CC1 (stereo not given)	-5.7% (inactive)

SMILES	inhibition
CO/N=C\CC(=O)Nc1ccc(Oc2ccccc2)cc1	-1.66% (inactive)
COc1ccc(-c2cc(C(=O)N(C)CC(=O)Nc3cccc(F)c3)c3ccccc3n2)cc1	-7.46% (inactive)
CCc1ccc(NC(=O)c2ccc(C3SCC(=O)N3CCc3ccccc3)cc2)cc1 (stereo not given)	18.5% (inactive)
COc1cc(/C=N/N2CCOCC2)ccc1OCc1ccc(Cl)cc1	7.51% (inactive)
CC(C)OC(=O)c1ccc(N)cc1	0.17% (inactive)
CC(=O)Oc1ccc2occ(C(=O)c3cccs3)c2c1	-6.49% (inactive)
CCCC1CCC(C(=O)Nn2c(C)nc3ccccc3c2=O)CC1 (stereo not given)	-9.95% (inactive)
CCOC(=O)c1cc(CC)sc1NC(=O)c1cc(OCC)c(OCC)c(OCC)c1	0.67% (inactive)
Nc1nc2ccccc2n1/N=C/c1ccc(Br)cc1	-0.83% (inactive)
CCOc1cc(C2NN=C(c3ccc(C)cc3)S2)ccc1O (stereo not given)	9.69% (inactive)
CC(=O)c1ccc(NC(=O)COC(=O)c2c3c(nc4ccccc24)/C(=C\c2cccs2)CCC3)cc1	4.09% (inactive)
CC(/C=C/C=C/c1ccccc1)=N\NC(=O)c1cccnc1	-10.2% (inactive)
CCNc1nc(NCC)n2c(SC(C(=O)Nc3cc(C)ccc3C)c3ccccc3)nnc2n1 (stereo not given)	-4.86% (inactive)
Cc1ccc(-c2cn3cccnc3n2)cc1NC(=O)c1ccc(Br)o1	2.75% (inactive)
Clc1nc2c(-c3ccccc3)nnn2c2ccccc12	1.59% (inactive)
CCCCc1ccc(NC(=O)CSC2=NN3CCCC(=O)N=C3S2)cc1	16% (inactive)
COc1ccccc1/C=C/C1=NC(=C\C=C/c2ccccc2)/C(=O)O1	1.32% (inactive)
Cc1ccc(-c2nnc(C)c(N3CCCC3)n2)cc1	21.2% (inactive)
CC(OC(=O)CCN=C1NS(=O)(=O)c2ccccc21)C(=O)Nc1ccc(F)c(F)c1F (stereo not given)	-29.2% (inactive)
COc1cc(NC(=O)c2ccc(C(C)(C)C)cc2)c(OC)cc1NC(=O)CN1CCCCC1	0.98% (inactive)
Cc1sc2nc(CN(C(=O)NC3CCCCC3)C3CCCC3)[nH]c(=O)c2c1C	13.8% (inactive)
Cc1cc(Nc2ccccc2)c2c([N+](=O)[O-])ccc(C)c2n1	-0.97% (inactive)
O=Cc1ccc2noc(-c3ccc(Cl)cc3)c2c1	20.9% (inactive)
Cc1nn(-c2ccccn2)c2c1-c1nc(N3CCOCC3)ncc1CC2	5.91% (inactive)
CC(C)N1C(=O)NC(=O)C2(Cc3cc([N+](=O)[O-])ccc3N(C)C2c2ccccc2)C1=O (stereo not given)	-12% (inactive)
CN(C)c1nc(NCc2ccccc2)nc(N/N=C/c2ccc3c(c2)OCO3)n1	22.3% (inactive)
CCCCn1c(N)c(N(CC(C)C)C(=O)c2oc3c(Cl)cccc3c2C)c(=O)[nH]c1=O	2.95% (inactive)
